Rows were chosen to be rich in hits. Some 0.71% of all compounds tested hit in one or more screens of this group.
Mac1 fbg enh: increases human CD11b/CD18 adhesion to fibrinogen | K562 CD11b/CD18 adhesion to fibrinogen, ATPlite luminescence | AID 1499 | activation, % at 10 µM | 93,000 tested, 0.07% active | P05107+P11215;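 active = 10 µM primary screen giving 50% or more activity, confirmed by 40% or more on retest at that dose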
Target sequence (P05107 whole entry, looked up, other chains not shown): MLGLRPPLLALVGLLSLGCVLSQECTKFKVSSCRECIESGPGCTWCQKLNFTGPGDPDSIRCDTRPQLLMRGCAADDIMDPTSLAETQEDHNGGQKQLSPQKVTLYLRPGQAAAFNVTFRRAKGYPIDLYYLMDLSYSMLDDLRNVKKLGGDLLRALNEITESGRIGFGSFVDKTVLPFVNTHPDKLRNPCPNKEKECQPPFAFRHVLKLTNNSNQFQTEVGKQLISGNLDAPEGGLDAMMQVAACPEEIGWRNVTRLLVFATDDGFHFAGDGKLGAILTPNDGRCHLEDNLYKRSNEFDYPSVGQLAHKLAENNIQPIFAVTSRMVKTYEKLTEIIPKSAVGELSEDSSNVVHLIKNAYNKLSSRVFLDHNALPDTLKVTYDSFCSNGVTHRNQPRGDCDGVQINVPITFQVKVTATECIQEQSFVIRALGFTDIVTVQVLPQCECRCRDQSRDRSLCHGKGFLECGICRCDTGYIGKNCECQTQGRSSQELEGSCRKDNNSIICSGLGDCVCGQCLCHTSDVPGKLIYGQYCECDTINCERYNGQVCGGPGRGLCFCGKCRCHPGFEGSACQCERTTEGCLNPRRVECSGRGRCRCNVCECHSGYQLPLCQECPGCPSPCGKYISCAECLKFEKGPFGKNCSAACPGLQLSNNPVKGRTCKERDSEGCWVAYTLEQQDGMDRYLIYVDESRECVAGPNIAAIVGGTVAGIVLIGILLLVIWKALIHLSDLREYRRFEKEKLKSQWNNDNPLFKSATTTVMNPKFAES
Phagocyt inh: inhibitors of macrophage phagocytosis | J774A.1 macrophage IgG-bead phagocytosis, imaging | inhibition, % at 5 µM | 110,000 tested, 0.07% active;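 active = inhibition above the mean of the plate negative controls plus 5 SD, cut at about 13% in these data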;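 note: phagocytic index as fraction of beads internalized from green versus red external bead signal; plate controls were DMSO negative control for no effect and cytochalasin-D positive control for full effect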
Mac1 fbg inh: blocks human CD11b/CD18 adhesion to fibrinogen; P05107+P11215; K562 CD11b/CD18 adhesion to fibrinogen, ATPlite luminescence; Mn2+ added to activate the integrin; inhibition, % at 10 µM; 93,000 tested, 0.54% active; AID 1497;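 active = primary inhibition of 50% or more at 10 µM, then 40% or more on retest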
SDO1 yeast rescue: compounds rescuing growth of sdo1-depleted yeast, bone marrow failure model | S. cerevisiae sdo1-depleted JHY4D growth rescue, OD600 30 h; stronger effect = higher value; pdr5 snq2 efflux-pump mutant strain | z-score at 10 µM | 140,000 tested, 0.21% active;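 active = z-score above 3 at both the 24 hr and the 30 hr optical density reads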;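 note: z-score against mean and SD of all compound wells on the same plate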
Active calls of the source: *; [ ] = remark or other dose.

What do the screens show for `Cc1ccc(NC(=O)CN2C(=O)S/C(=C/c3ccc(-c4cc(C(=O)O)ccc4C)o3)C2=O)cc1C`?
Mac1 fbg enh: 61*; Phagocyt inh: 4; Mac1 fbg inh: 39; SDO1 yeast rescue: -0.49

What do the screens show for `CN(C)CCCCNCCCNC(=O)/C=N\O`?
Mac1 fbg enh: 1; Phagocyt inh: 54*[artifact]; Mac1 fbg inh: -11; SDO1 yeast rescue: 0.3

Results for C1=C(CCNc2ncnc3c2[nH]c2ccccc23)CCCC1 ?
Mac1 fbg enh: -9; Phagocyt inh: -5; Mac1 fbg inh: 100*; SDO1 yeast rescue: -1.5

Results for COc1ccccc1-n1c(CCn2nc(C)c(Br)c2C)n[nH]c1=S ?
Phagocyt inh: -2; SDO1 yeast rescue: 0.67

How did Cc1cccc(N2CCN(C(=O)c3cc4c(=O)n(C)c5ccccc5c4n3C)CC2)c1C do in these assays?
Mac1 fbg enh: 0; Phagocyt inh: -1; Mac1 fbg inh: 1; SDO1 yeast rescue: -1.9

How did O=S(=O)(Nc1ccc(S(=O)(=O)N2CCCCC2)cc1)c1ccc(Br)s1 do in these assays?
Mac1 fbg enh: -11; Phagocyt inh: -2; Mac1 fbg inh: 91*; SDO1 yeast rescue: -0.95

Results for CCCCCn1ccc(=N)cc1 ?
Mac1 fbg enh: -3; Phagocyt inh: -1; Mac1 fbg inh: 31; SDO1 yeast rescue: 1.6

Results for CNC(=O)COC(=O)[C@@H](Nc1ccc(S(=O)(=O)N2CCOCC2)cc1[N+](=O)[O-])C(C)C ?
Phagocyt inh: 2; SDO1 yeast rescue: 0.7

How did COc1ccc(C(=O)O/N=C(/C)c2cccs2)cc1 do in these assays?
Mac1 fbg enh: -7; Phagocyt inh: -1; Mac1 fbg inh: 71*; SDO1 yeast rescue: -0.3

Results for Cc1ccc(-n2c(O)c(C=NC3CCS(=O)(=O)C3)c3ccccc3c2=O)cc1 (centres undefined) ?
SDO1 yeast rescue: 0.1

What do the screens show for `CCc1ccc(/C=C/C(=O)C2C(=O)c3ccccc3C2=O)cc1`?
Mac1 fbg enh: -11; Phagocyt inh: -3; Mac1 fbg inh: 95*; SDO1 yeast rescue: -2.2

What do the screens show for `COc1ccc(CCc2nc(-c3ccc(-n4cccc4)cc3)no2)cc1`?
Mac1 fbg enh: 12; Phagocyt inh: 0; Mac1 fbg inh: 62*; SDO1 yeast rescue: -0.49

What do the screens show for `O=c1[nH]c(NC2CCCCC2)c([N+](=O)[O-])c(=O)[nH]1`?
Phagocyt inh: -3; SDO1 yeast rescue: 1.1

Results for O=C(O)c1cnc(-c2ccccc2)nc1Sc1ccccc1Cl ?
SDO1 yeast rescue: 0.77

How did O=C(c1ccc(Br)o1)N1CCN=C1SCc1cccnc1 do in these assays?
Mac1 fbg enh: -2; Phagocyt inh: 0; Mac1 fbg inh: -4; SDO1 yeast rescue: 0.37

How did COC(=O)C1(c2ccccc2)NC(c2cccs2)C2C(=O)N(c3ccccc3)C(=O)C21 (centres undefined) do in these assays?
SDO1 yeast rescue: 0.05

What do the screens show for `O=C(O)C(Cc1ccccc1)N1C(=O)/C(=C/c2ccccc2)SC1=S` (centres undefined)?
Phagocyt inh: -9; SDO1 yeast rescue: 0.23

What do the screens show for `O=C1c2oc3ccccc3c(=O)c2C(c2cccc(O)c2)N1CCCN1CCOCC1` (centres undefined)?
Mac1 fbg enh: -2; Phagocyt inh: 0; Mac1 fbg inh: -6; SDO1 yeast rescue: 1

How did Cn1c(CN2CCCCC2)nc2cc(NC(=O)c3cccc(Br)c3)ccc21 do in these assays?
Mac1 fbg enh: -4; Phagocyt inh: -1; Mac1 fbg inh: 59*; SDO1 yeast rescue: -0.26

Results for CCCCNc1cc(C)nc(NCc2ccccc2)n1 ?
Mac1 fbg enh: -13; Phagocyt inh: 1; Mac1 fbg inh: 85*; SDO1 yeast rescue: -0.72

Results for O=C(COC(=O)COc1ccccc1[N+](=O)[O-])Nc1ccc(S(=O)(=O)N2CCCCC2)cc1 ?
Mac1 fbg enh: -2; Phagocyt inh: 1; Mac1 fbg inh: 50*; SDO1 yeast rescue: 0.56

Results for COc1cccc(N(C(=O)c2cccs2)c2nc3ccccc3s2)c1 ?
Mac1 fbg enh: 0; Phagocyt inh: -3; Mac1 fbg inh: 4; SDO1 yeast rescue: -1.7

Results for CCCCCNC(=O)c1ccc2c(=O)[nH]c3c(C(=O)NCC4CCCO4)sc(=S)n3c2c1 (centres undefined) ?
Mac1 fbg enh: -2; Phagocyt inh: -1; Mac1 fbg inh: 38; SDO1 yeast rescue: 0.98

What do the screens show for `Cc1ccc(Nc2nc3nonc3[nH]c2=O)cc1C`?
Mac1 fbg enh: -11; Phagocyt inh: 0; Mac1 fbg inh: 100*; SDO1 yeast rescue: 1.3

What do the screens show for `Cn1nnnc1SC(C(=O)Nc1cccc(C(F)(F)F)c1)c1ccccc1` (centres undefined)?
SDO1 yeast rescue: 0.53

Results for O=C(Nc1cccnc1)C(Cc1ccccc1)n1cccc1 (centres undefined) ?
Mac1 fbg enh: -2; Phagocyt inh: 0; Mac1 fbg inh: -12; SDO1 yeast rescue: 1.4

How did CN(C)S(=O)(=O)c1cccc(NC(=S)Nc2cc(Cl)cc(Cl)c2)c1 do in these assays?
Mac1 fbg enh: -6; Mac1 fbg inh: 100*; SDO1 yeast rescue: -0.93

What do the screens show for `CC(=O)Nc1cccc(NC(=O)c2cc(-c3cccnc3)nc3ccc(Br)cc23)c1`?
Mac1 fbg enh: 53*; Phagocyt inh: 2; Mac1 fbg inh: 8; SDO1 yeast rescue: 0.46

What do the screens show for `CCOC(=O)N1CCC2(CC1)C(C#N)=C(N)Oc1c2c(C)nn1-c1cccc(Cl)c1`?
Mac1 fbg enh: -10; Phagocyt inh: 0; Mac1 fbg inh: 88*; SDO1 yeast rescue: -1.5

Results for CC(=O)Nc1ccc(S(=O)(=O)NNC(=O)COc2cccc3ccccc23)cc1 ?
Mac1 fbg enh: 5; Phagocyt inh: -3; Mac1 fbg inh: 1; SDO1 yeast rescue: -0.03

Results for CC(C)CC(=O)Nc1nc(=S)ss1 ?
Mac1 fbg enh: -6; Phagocyt inh: -2; Mac1 fbg inh: 75*; SDO1 yeast rescue: -0.16

Results for Cc1ccccc1C(=O)Nc1nc(=S)ss1 ?
Mac1 fbg enh: -11; Phagocyt inh: 0; Mac1 fbg inh: 100*; SDO1 yeast rescue: 0.61

How did CC1=CC(C)(C)N(S(=O)(=O)c2ccc(C)cc2)c2ccc(C)cc21 do in these assays?
Mac1 fbg enh: -5; Mac1 fbg inh: 76*; SDO1 yeast rescue: -2

Results for COc1ccccc1N1CCN(CC(O)COc2ccc3c(c2)CCC3)CC1 (centres undefined) ?
Mac1 fbg enh: 2; Phagocyt inh: -1; Mac1 fbg inh: -3; SDO1 yeast rescue: -0.56

Results for O=C(Nc1ccccc1O)c1ccccc1O ?
Mac1 fbg enh: -4; Phagocyt inh: -1; Mac1 fbg inh: 69*; SDO1 yeast rescue: 0.16

What do the screens show for `COc1ccc(-c2cc(=O)oc3cc(OCC(C)=O)ccc23)cc1`?
Phagocyt inh: 1; SDO1 yeast rescue: -0.09

What do the screens show for `COC(=O)c1c(C)[nH]c(C(=O)/C=C/c2ccccc2)c1C`?
Mac1 fbg enh: 30; Phagocyt inh: -7; Mac1 fbg inh: 54; SDO1 yeast rescue: 0.03

What do the screens show for `CCC(NC(=O)Nc1nnc(C(F)(F)F)s1)(C(F)(F)F)C(F)(F)F`?
Mac1 fbg enh: -9; Phagocyt inh: -5; Mac1 fbg inh: 107*; SDO1 yeast rescue: -1.6

What do the screens show for `CSC1=NCCN1C(=O)c1ccc(Br)o1`?
Mac1 fbg enh: -6; Phagocyt inh: 1; Mac1 fbg inh: 51*; SDO1 yeast rescue: 0.84
